Test results taken from PubChem BioAssay (Tox21).
Records with an inconclusive call do not appear. The source made the active and inactive calls. Unless noted, calls follow the shape of the full dose curve.

Columns and labels:
[1] = Nuclear factor erythroid 2-related factor 2/antioxidant responsive element (Nrf2/ARE) small molecule agonists: qHTS cell viability counter screen in human keratinocytes (AID 1919968; active = well fitted curve in the direction sought with a large enough effect in the repeat runs; an effect the other way counts as inactive or inconclusive; also: nearly all actives have a fitted effect of over 55% in size)
Outline: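 Stably transfected HaCaT (KeratinoSens), 1,500/well. Test agents in DMSO were applied for 23 h, 37 C/5% CO2. CellTiter-Fluor was incubated 1 h before the fluorescence read.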

[2] = molecular target: Gonadotropin-releasing hormone receptor (Homo sapiens) (UniProt P30968); test: Human gonadotropin-releasing hormone receptor (GnRHR) small molecule agonists, calcium flux assay in GnRHR-HEK293 cells (AID 1920063); also: nearly all actives have a fitted effect of over 35% in size
Outline: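 Stable human GnRHR HEK293 line. 18 h plating, then calcium dye for 1 h at 37 C. Agonist-mode compound addition from DMSO stocks; fluorescence monitored 3 min.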

[3] = molecular target: KiSS-1 receptor (Homo sapiens) (UniProt Q969F8); test: Human kisspeptin (KISS1R) small molecule agonists, calcium flux assay in KISS1R-HEK293 cells (AID 1920064; active = well fitted curve in the direction sought with a large enough effect in the repeat runs; an effect the other way counts as inactive or inconclusive)
Outline: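 After overnight (18 h) culture at 37 C/5% CO2, human KISS1R-HEK293 cells received calcium dye for 1 h, then test compound; emission at 540 nm (excitation 480 nm) was tracked for 3 min.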

[4] = G protein-coupled receptor (GPCR) small molecule agonists, calcium flux assay: HEK293 wild type cell line counter screen (AID 1920065)
Outline: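 Following 18 h incubation at 37 C/5% CO2, plates got calcium dye for 1 h; compounds, ATP or DMSO were then pinned in and fluorescence followed kinetically (480/540 nm).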

[5] = p53 small molecule agonists, cell-based qHTS assay with human liver microsomes (AID 1963577);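 also: p53 response element beta-lactamase reporter cells with liver microsomes plus NADPH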
Outline: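 Reporter activation was measured by LiveBLAzer fluorescence intensity in p53RE-bla cells, which had been exposed to compounds for 16 h at 37 C alongside 0.5 mg/mL human liver microsomes and 0.5 mg/mL NADPH (final concentrations).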

[6] = p53 small molecule agonists, cell-based qHTS assay with rat liver microsomes (AID 1963578)
Outline: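 Compound in DMSO added to p53RE-bla cells 5 h post-plating; rat microsomes/NADPH 0.5 mg/mL final; 16 h, 37 C; LiveBLAzer 2 h RT.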

[7] = p53 small molecule agonists, cell-based qHTS assay with human liver microsomes: qHTS cell viability counter screen (AID 1963579); also: nearly all actives have a fitted effect of over 45% in size
Outline: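 HLM-supplemented (0.5 mg/mL final) and NADPH-supplemented (0.5 mg/mL final) p53RE-bla cultures, 4,000 cells per well, were dosed with compounds in DMSO for 16 h at 37 C; luminescent ATP detection (CellTiter-Glo, 30 min, room temperature) quantified surviving cells.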

[8] = p53 small molecule agonists, cell-based qHTS assay with rat liver microsomes: qHTS cell viability counter screen (AID 1963580); also: nearly all actives have a fitted effect of over 45% in size
Outline: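 After the beta-lactamase ratio was read, CellTiter-Glo was added to the same wells and luminescence measured at 30 min; cells had been treated 16 h at 37 C with compounds, rat liver microsomes and NADPH (0.5 mg/mL final each).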

[9] = p53 small molecule agonists, cell-based qHTS assay: qHTS cell viability counter screen (AID 1963581); also: nearly all actives have a fitted effect of over 45% in size
Outline: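 qHTS counter screen: 16 h compound exposure at 37 C of p53RE-bla HCT-116 cells (4,000 per well, seeded 5 h prior), cell viability by ATP luminescence.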

[10] = p53 small molecule agonists, cell-based qHTS assay (AID 1963582; active = well fitted activation curve with a large enough effect in the signal ratio in the repeat runs, not every such curve was filed as active; the % refers to the signal ratio)
Outline: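 Measured: fluorescence from cleaved LiveBLAzer substrate. System: p53RE-bla cells, 16 h compound treatment at 37 C, 2 h substrate step at room temperature.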

[11] = molecular target: 5-hydroxytryptamine receptor 2A (Homo sapiens) (UniProt P28223); test: 5-hydroxytryptamine receptor 2A (HTR2A) small molecule antagonists, cell-based qHTS assay (AID 1963586); also: nearly all actives have a fitted effect of over 45% in size
Outline: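 CHO cells stably expressing human HTR2A were plated for 18 h at 37 C, then loaded with calcium dye for 1 h. Compounds were preincubated 5 min at room temperature before DOI (4 nM solution) was added. Kinetic fluorescence was read for 3 min.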

[12] = molecular target: 5-hydroxytryptamine receptor 2A (Homo sapiens) (UniProt P28223); test: 5-hydroxytryptamine receptor 2A (HTR2A) small molecule agonists, cell-based qHTS assay (AID 1963587); also: nearly all actives have a fitted effect of over 30% in size
Outline: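 CHO cells stably expressing human HTR2A, plated 18 h, loaded with calcium dye 1 h at 37 C. Agonist mode: compounds added and intracellular calcium fluorescence recorded kinetically for 2 min at 1 sec intervals.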

[13] = molecular target: Muscarinic acetylcholine receptor M1 (Homo sapiens) (UniProt P11229); test: Cholinergic receptor muscarinic 1 (CHRM1) small molecule antagonists, cell-based qHTS assay (AID 1963588); also: nearly all actives have a fitted effect of over 40% in size
Outline: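 Compounds were tested at 15 concentrations in three independent runs. Dye-loaded CHRM1-CHO cells were exposed 5 min at room temperature before stimulation by acetylcholine added at 50nM. Intracellular calcium was read kinetically on FDSS for 3 min.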

[14] = molecular target: Muscarinic acetylcholine receptor M1 (Homo sapiens) (UniProt P11229); test: Cholinergic receptor muscarinic 1 (CHRM1) small molecule agonists, cell-based qHTS assay (AID 1963589); also: nearly all actives have a fitted effect of over 35% in size
Outline: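 Kinetic fluorescence (1 s intervals) of calcium-sensitive dye in human M1 CHO cells after compound addition; cells pre-incubated 18 h at 37 C/5% CO2 and dye-loaded 1 h.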

[15] = cAMP Responsive Elements (CRE) small molecule agonists, cell-based qHTS assay (AID 1963590)
Outline: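 Test agents in DMSO were incubated 3 h at 37 C/5% CO2 with CRE-bla HEK 293T cells seeded 18 h earlier; LiveBLAzer B/G FRET substrate was added and read after 2 h at room temperature.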

[16] = cAMP Responsive Elements (CRE) small molecule antagonists, cell-based qHTS assay (AID 1963591; active = well fitted inhibition curve with a large enough effect in the signal ratio in the repeat runs, not every such curve was filed as active; the % refers to the signal ratio)
Outline: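 Reporter line CRE-bla HEK 293T in dialyzed-FBS DMEM; cells preincubated 18 h, treated 3 h with compound plus NKH477 (0.25 uM final); LiveBLAzer FRET, 2 h RT.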

[17] = molecular target: Beta-2 adrenergic receptor (Homo sapiens) (UniProt P07550); test: Adrenergic beta2 receptor (ADRB2) small molecule antagonists, cell-based qHTS assay (AID 1963592); also: series mostly up to about 92 µM; nearly all actives have a fitted effect of over 50% in size
Outline: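 Assay format: CHO-ADRB2 cells, 18-20hr seeding at 37C/5% CO2, then compound plus 1nM isoproterenol agonist mix for 0.5hr RT. Homogeneous time-resolved fluorescence cAMP detection after 1hr, expressed as 665/615 nm ratio.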

[18] = molecular target: Beta-2 adrenergic receptor (Homo sapiens) (UniProt P07550); test: Adrenergic beta2 receptor (ADRB2) small molecule agonists, cell-based qHTS assay (AID 1963593);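 also: CHO cells stably overexpressing human ADRB2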
Outline: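 CHO cells stably over-expressing ADRB2 were plated overnight at 37C, then dosed with compounds plus a stimulation mix containing 100uM IBMX and 25uM Ro-20-1724 for 0.5hr at room temperature. cAMP was measured by HTRF competition, 1hr.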

[19] = molecular target: D(2) dopamine receptor (Homo sapiens) (UniProt P14416); test: Dopamine D2 receptor (DRD2) small molecule agonists, cell-based qHTS assay (AID 1963594); also: nearly all actives have a fitted effect of over 35% in size
Outline: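 HEK293 cells stably expressing human DRD2, pre-treated with PDE inhibitor Ro20-1724 (0.1 mM final) and compound 10 min at room temperature, then stimulated with NKH477 (200nM […]) for 30 min. cAMP read by HTRF (665/620 nm).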

[20] = molecular target: D(2) dopamine receptor (Homo sapiens) (UniProt P14416); test: Dopamine D2 receptor (DRD2) small molecule antagonists, cell-based qHTS assay (AID 1963595; active = well fitted inhibition curve with a large enough effect in the signal ratio in the repeat runs, with a control signal flat; the % refers to the signal ratio)
Outline: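 HEK293 cells stably expressing DRD2, preincubated with 0.1 mM Ro20-1724 and compounds 10 min, were stimulated with 200 nM NKH477 plus 12 nM quinpirole for 30 min at room temperature; cAMP measured by HTRF (665/620 nm).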
% is scaled to controls: 0 for no effect and ±100 for the full control effect.

Chain of Gonadotropin-releasing hormone receptor (Homo sapiens) (P30968 whole entry, looked up): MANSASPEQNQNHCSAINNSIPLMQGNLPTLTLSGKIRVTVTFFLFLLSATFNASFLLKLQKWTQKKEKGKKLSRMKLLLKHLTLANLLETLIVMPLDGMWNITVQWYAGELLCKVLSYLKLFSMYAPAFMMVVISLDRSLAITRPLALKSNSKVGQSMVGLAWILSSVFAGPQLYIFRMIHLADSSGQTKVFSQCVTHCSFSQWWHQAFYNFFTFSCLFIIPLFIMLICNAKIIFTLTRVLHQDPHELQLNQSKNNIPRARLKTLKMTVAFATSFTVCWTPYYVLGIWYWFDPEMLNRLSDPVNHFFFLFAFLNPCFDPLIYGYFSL
Chain of Beta-2 adrenergic receptor (Homo sapiens) (P07550 whole entry, looked up): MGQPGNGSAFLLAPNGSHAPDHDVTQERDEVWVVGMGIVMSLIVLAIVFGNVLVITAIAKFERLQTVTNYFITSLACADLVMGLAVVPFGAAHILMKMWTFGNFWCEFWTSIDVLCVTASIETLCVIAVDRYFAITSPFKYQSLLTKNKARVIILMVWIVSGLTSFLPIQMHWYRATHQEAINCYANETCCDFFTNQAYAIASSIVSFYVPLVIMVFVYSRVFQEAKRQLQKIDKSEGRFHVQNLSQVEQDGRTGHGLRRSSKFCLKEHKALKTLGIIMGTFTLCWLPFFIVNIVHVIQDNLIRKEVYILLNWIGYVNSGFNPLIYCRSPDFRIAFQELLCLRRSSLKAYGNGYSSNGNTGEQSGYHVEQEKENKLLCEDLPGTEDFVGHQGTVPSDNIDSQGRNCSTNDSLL
Chain of D(2) dopamine receptor (Homo sapiens) (P14416 whole entry, looked up): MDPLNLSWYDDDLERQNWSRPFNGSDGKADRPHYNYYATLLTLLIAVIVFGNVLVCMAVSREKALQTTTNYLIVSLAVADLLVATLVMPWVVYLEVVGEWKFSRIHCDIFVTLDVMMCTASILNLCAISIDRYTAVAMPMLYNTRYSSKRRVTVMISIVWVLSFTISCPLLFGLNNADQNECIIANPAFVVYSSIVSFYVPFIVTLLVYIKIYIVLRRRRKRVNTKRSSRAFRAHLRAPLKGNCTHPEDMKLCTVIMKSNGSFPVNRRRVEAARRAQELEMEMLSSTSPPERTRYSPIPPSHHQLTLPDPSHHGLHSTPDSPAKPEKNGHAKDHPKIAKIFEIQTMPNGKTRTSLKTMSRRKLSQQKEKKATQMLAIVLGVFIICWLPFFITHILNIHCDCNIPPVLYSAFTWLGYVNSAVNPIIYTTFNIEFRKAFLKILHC
Chain of Muscarinic acetylcholine receptor M1 (Homo sapiens) (P11229 whole entry, looked up): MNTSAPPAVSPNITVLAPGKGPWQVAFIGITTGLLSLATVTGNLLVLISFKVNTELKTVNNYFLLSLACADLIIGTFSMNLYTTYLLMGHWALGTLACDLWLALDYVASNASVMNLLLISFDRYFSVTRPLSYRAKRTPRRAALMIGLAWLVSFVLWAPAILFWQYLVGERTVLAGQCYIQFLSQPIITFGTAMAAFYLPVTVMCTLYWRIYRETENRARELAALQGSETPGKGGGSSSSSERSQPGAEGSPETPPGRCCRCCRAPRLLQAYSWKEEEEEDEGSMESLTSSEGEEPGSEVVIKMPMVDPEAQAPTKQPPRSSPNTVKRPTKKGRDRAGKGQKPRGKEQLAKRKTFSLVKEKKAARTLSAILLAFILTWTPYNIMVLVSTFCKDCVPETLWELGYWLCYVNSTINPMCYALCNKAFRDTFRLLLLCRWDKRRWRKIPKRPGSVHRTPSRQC
Chain of KiSS-1 receptor (Homo sapiens) (Q969F8 whole entry, looked up): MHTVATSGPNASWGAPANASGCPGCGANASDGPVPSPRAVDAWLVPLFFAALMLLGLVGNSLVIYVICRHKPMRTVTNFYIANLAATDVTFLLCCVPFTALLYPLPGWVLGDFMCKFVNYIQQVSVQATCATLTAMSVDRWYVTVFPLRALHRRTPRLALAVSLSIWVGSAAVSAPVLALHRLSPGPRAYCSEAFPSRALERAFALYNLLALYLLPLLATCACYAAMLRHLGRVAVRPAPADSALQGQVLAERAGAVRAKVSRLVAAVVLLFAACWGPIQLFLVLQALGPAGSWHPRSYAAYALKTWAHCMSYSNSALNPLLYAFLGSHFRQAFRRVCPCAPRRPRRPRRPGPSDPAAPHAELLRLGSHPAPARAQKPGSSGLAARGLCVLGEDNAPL
Chain of 5-hydroxytryptamine receptor 2A (Homo sapiens) (P28223 whole entry, looked up): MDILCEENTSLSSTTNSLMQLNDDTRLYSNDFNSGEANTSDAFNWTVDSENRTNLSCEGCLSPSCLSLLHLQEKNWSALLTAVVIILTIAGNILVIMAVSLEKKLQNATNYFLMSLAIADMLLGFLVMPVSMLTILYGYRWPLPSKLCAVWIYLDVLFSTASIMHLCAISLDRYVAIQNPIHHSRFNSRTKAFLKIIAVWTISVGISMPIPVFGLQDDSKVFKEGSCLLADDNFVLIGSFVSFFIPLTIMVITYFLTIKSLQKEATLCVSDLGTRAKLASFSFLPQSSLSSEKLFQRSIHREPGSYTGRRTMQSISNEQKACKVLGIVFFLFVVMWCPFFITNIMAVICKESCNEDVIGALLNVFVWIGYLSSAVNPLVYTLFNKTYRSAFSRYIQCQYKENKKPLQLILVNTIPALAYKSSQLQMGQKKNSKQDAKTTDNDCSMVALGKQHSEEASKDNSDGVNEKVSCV

CCc1ccc(C=O)cc1
inactive: Potency [1] | Potency [2] | Potency [3] | Potency [4] | Potency [5] | Potency [6] | Potency [7] | Potency [8] | Potency [9] | Potency [10] | Potency [11] | Potency [12] | Potency [13] | Potency [14] | Potency [15] | Potency [16] | Potency [17] | Potency [18] | Potency [19] | Potency [20]

NC(=O)Nc1ccccc1
inactive: Potency [1] | Potency [4] | Potency [5] | Potency [6] | Potency [7] | Potency [8] | Potency [9] | Potency [10] | Potency [11] | Potency [12] | Potency [13] | Potency [14] | Potency [15] | Potency [16] | Potency [17] | Potency [18] | Potency [19] | Potency [20]

Nc1c(NC/C=C\COc2cc(CN3CCCCC3)ccn2)c(=O)c1=O
inactive: activity change, negative = cytotoxicity [1] 1.77% [at 19 µM] | activity change [2] -0.254% [at 11.8 µM, stronger effect = higher value] | activation [3] 1.38% [at 15.8 µM] | activation [4] 0.206% [at 11.8 µM] | activation [5] -4.01% [at 13.5 µM] | activation [6] 0.229% [at 13.6 µM] | activity change, negative = cytotoxicity [7] 5.4% [at 13.5 µM] | activity change, negative = cytotoxicity [8] 1.94% [at 13.5 µM] | activity change, negative = cytotoxicity [9] -0.902% [at 13.5 µM] | activation [10] -1.45% [at 13.5 µM] | activity, negative = inhibition [11] -23.4% [at 12.7 µM] | activation [12] 1.98% [at 15.9 µM] | activity, negative = inhibition [13] -18.5% [at 12.6 µM] | activation [14] -0.0227% [at 15.8 µM] | activation [15] 0.666% [at 19 µM] | activity change, negative = inhibition [16] -4.15% [at 18.9 µM] | activity change, negative = inhibition [17] 0.774% [at 19 µM] | activation [18] -3.93% [at 19 µM] | activation [19] -7.29% [at 19 µM] | activity change, negative = inhibition [20] 0.891% [at 18.9 µM]

NC(=O)c1ccccc1N
inactive: Potency [1] | Potency [4] | Potency [5] | Potency [6] | Potency [7] | Potency [8] | Potency [9] | Potency [10] | Potency [13] | Potency [14] | Potency [15] | Potency [17] | Potency [18] | Potency [19] | Potency [20]

Oc1cccc2ccccc12
inactive: Potency [1] | Potency [2] | Potency [3] | Potency [4] | Potency [5] | Potency [6] | Potency [7] | Potency [8] | Potency [9] | Potency [10] | Potency [11] | Potency [12] | Potency [13] | Potency [14] | Potency [15] | Potency [16] | Potency [17] | Potency [19] | Potency [20]

NC(=O)c1ccc(N)cc1
inactive: Potency [1] | Potency [2] | Potency [3] | Potency [4] | Potency [5] | Potency [6] | Potency [7] | Potency [8] | Potency [9] | Potency [10] | Potency [11] | Potency [12] | Potency [13] | Potency [14] | Potency [15] | Potency [16] | Potency [17] | Potency [18] | Potency [19]

OCCOCCOCCOCCOCCO
inactive: Potency [1] | Potency [2] | Potency [3] | Potency [4] | Potency [5] | Potency [6] | Potency [7] | Potency [8] | Potency [10] | Potency [11] | Potency [12] | Potency [13] | Potency [15] | Potency [17] | Potency [18] | Potency [19] | Potency [20]
